# According to PubChem BioAssay (NCI):
# About 79,000 compounds went through this panel and 15% of them were active in at least one assay; those are over-represented in the sample as a whole. A number with no mark means an inactive call. Activity calls are given as the source filed them. No stated cut-off is given here; in the data, active means growth inhibition above about 70%; inactive means the rest.
# Legend:
# [1] = NCI Yeast Anticancer Drug Screen. Data for the rad52 strain (AID 147);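 further: 0% = growth of vehicle-treated control cultures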; settings: S. cerevisiae rad52 mutant growth inhibition, active compounds read high
# How it was run: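 Yeast strain carrying a DNA damage repair alteration was exposed to test compounds. Growth inhibition was measured relative to vehicle-treated controls.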
# [2] = NCI Yeast Anticancer Drug Screen. Data for the wt1 strain (AID 149);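 further: 0% = growth of vehicle-treated wt1 cultures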; settings: S. cerevisiae wt1 strain (SPY 50644) growth inhibition, active compounds read high
# How it was run: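 Yeast wt1 strain exposed to compounds; growth inhibition measured relative to vehicle-treated controls.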
# [3] = NCI Yeast Anticancer Drug Screen. Data for the rad50EPP+ strain (AID 151);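 further: 0% = growth of vehicle-treated control cultures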; settings: S. cerevisiae rad50 mutant strain, active compounds read high
# How it was run: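 Yeast strain carrying rad50 alteration (rad50EPP+) exposed to compounds; growth inhibition measured relative to vehicle-treated controls.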
# [4] = NCI Yeast Anticancer Drug Screen. Data for the rad50 strain (AID 155);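 further: 0% = growth of vehicle-only cultures of the same strain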; settings: S. cerevisiae rad50 strain growth inhibition, active compounds read high
# How it was run: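 Yeast carrying a defined DNA repair defect were exposed to test compounds, and growth was compared with vehicle-treated controls to give percent inhibition.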
# [5] = NCI Yeast Anticancer Drug Screen. Data for the mec2-1 strain (AID 157); settings: S. cerevisiae mec2-1 strain, active compounds read high
# How it was run: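 mec2-1 yeast strain, carrying an alteration in DNA damage repair or cell cycle control, was exposed to compounds; growth inhibition was measured relative to vehicle-treated controls.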
# [6] = NCI Yeast Anticancer Drug Screen. Data for the rad14 strain (AID 159);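 further: 0% = growth of vehicle-treated control cultures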; settings: S. cerevisiae rad14 strain growth inhibition, active compounds read high
# How it was run: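 Yeast cells carrying a defined DNA-repair defect were exposed to compounds, and growth inhibition was calculated relative to vehicle-treated control cultures.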
# [7] = NCI Yeast Anticancer Drug Screen. Data for the sgs1 mgt1 strain (AID 161);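 further: 0% = growth of cultures given vehicle only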; settings: S. cerevisiae sgs1 mgt1 strain, active compounds read high
# How it was run: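 This yeast growth screen uses a strain with defined DNA-repair lesions; compound-treated growth is compared with vehicle-treated growth.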
# [8] = NCI Yeast Anticancer Drug Screen. Data for the CLN2oe strain (AID 163);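 further: 0% = growth of vehicle-only control cultures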; settings: S. cerevisiae CLN2oe strain, active compounds read high
# How it was run: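 Yeast cells carrying a defined cell-cycle control alteration were exposed to test compounds. Growth inhibition was scored against vehicle-treated control cultures.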
# [9] = NCI Yeast Anticancer Drug Screen. Data for the cln2 rad14 strain (AID 165);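 further: 0% = growth equal to vehicle treated cultures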; settings: S. cerevisiae cln2 rad14 strain, active compounds read high
# How it was run: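 Yeast carrying cln2 and rad14 alterations (cell cycle control and DNA damage repair) were exposed to compounds. Growth inhibition was measured against vehicle-treated controls.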
# [10] = NCI Yeast Anticancer Drug Screen. Data for the bub3 strain (AID 167); settings: S. cerevisiae bub3 mutant strain, active compounds read high
# How it was run: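 Compounds were applied to a genetically altered yeast strain carrying a cell-cycle control defect. Growth inhibition was scored against vehicle-treated controls.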
# [11] = NCI Yeast Anticancer Drug Screen. Data for the wt2 strain (AID 169);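 further: 0% = growth of vehicle-treated yeast cultures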; settings: S. cerevisiae wt2 strain growth inhibition, active compounds read high
# How it was run: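 Yeast cells were exposed to test compounds, and growth inhibition was measured relative to vehicle-treated controls.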
# [12] = NCI Yeast Anticancer Drug Screen. Data for the mlh1 strain (AID 171);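 further: 0% = growth of vehicle-treated control cultures of the same strain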; settings: S. cerevisiae mlh1 strain growth inhibition, active compounds read high
# How it was run: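 Yeast carrying a defined genetic alteration in DNA damage repair or cell cycle control were exposed to test compounds. Growth inhibition was measured relative to vehicle-treated controls.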
# [13] = NCI Yeast Anticancer Drug Screen. Data for the sgs1 strain (AID 173);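 further: 0% = growth of vehicle-only control cultures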; settings: S. cerevisiae sgs1 mutant, active compounds read high
# How it was run: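 Yeast mutant strains carrying defined defects in DNA damage repair or cell cycle control were exposed to test compounds. Growth inhibition was scored against vehicle-treated controls.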
# [14] = NCI Yeast Anticancer Drug Screen. Data for the mlh1 rad18 strain (AID 175); settings: S. cerevisiae mlh1 rad18 strain growth inhibition, active compounds read high
# How it was run: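 Growth inhibition of the yeast strain was measured after compound exposure and expressed relative to vehicle-treated controls. The strain carries defined defects in DNA damage repair.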
# [15] = NCI Yeast Anticancer Drug Screen. Data for the rad18 strain (AID 177); settings: S. cerevisiae rad18 mutant growth inhibition, active compounds read high
# How it was run: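 Yeast carrying a defined DNA damage repair alteration were exposed to compounds. Growth inhibition was expressed relative to vehicle-treated controls.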
# [16] = NCI Yeast Anticancer Drug Screen. Data for the mgt1 strain (AID 153); settings: S. cerevisiae mgt1 mutant growth inhibition, active compounds read high
# How it was run: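 Yeast mgt1 strain (DNA repair/cell-cycle alteration panel) exposed to compounds; growth inhibition measured relative to vehicle-treated controls.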
# [17] = at 5.0 µM (retest, dose inferred, filed as 0.5)
# [18] = at 50.0 µM (retest, dose inferred, filed as 5.0)
smiles,measurement,setting,value
CN1CCN(C(=O)/C=C/C(=O)c2ccccc2)CC1,growth inhibition,[1]; at 1.2 µM,4%
same,growth inhibition,[1]; at 3.7 µM,11%
same,growth inhibition,[1]; at 11.0 µM,24%
same,growth inhibition,[1]; at 33.0 µM,63%
same,growth inhibition,[1]; at 100.0 µM,86% (active)
same,growth inhibition,[2]; at 1.2 µM,4%
same,growth inhibition,[2]; at 3.7 µM,12%
same,growth inhibition,[2]; at 11.0 µM,24%
same,growth inhibition,[2]; at 33.0 µM,47%
same,growth inhibition,[2]; at 100.0 µM,87% (active)
same,growth inhibition,[3]; at 1.2 µM,4%
same,growth inhibition,[3]; at 3.7 µM,13%
same,growth inhibition,[3]; at 11.0 µM,31%
same,growth inhibition,[3]; at 33.0 µM,50%
same,growth inhibition,[3]; at 100.0 µM,66%
same,growth inhibition,[4]; at 1.2 µM,-3%
same,growth inhibition,[4]; at 3.7 µM,-8%
same,growth inhibition,[4]; [17],9%
same,growth inhibition,[4]; at 11.0 µM,23%
same,growth inhibition,[4]; at 33.0 µM,69%
same,growth inhibition,[4]; [18],-3%
same,growth inhibition,[4]; at 50.0 µM,93.3% (active)
same,growth inhibition,[4]; at 100.0 µM,90% (active)
same,growth inhibition,[5]; at 1.2 µM,2%
same,growth inhibition,[5]; at 3.7 µM,12%
same,growth inhibition,[5]; [17],-3%
same,growth inhibition,[5]; at 11.0 µM,35%
same,growth inhibition,[5]; at 33.0 µM,67%
same,growth inhibition,[5]; [18],-3%
same,growth inhibition,[5]; at 50.0 µM,95% (active)
same,growth inhibition,[5]; at 100.0 µM,94% (active)
same,growth inhibition,[6]; at 1.2 µM,9%
same,growth inhibition,[6]; at 3.7 µM,12%
same,growth inhibition,[6]; at 11.0 µM,20%
same,growth inhibition,[6]; at 33.0 µM,40%
same,growth inhibition,[6]; at 100.0 µM,87% (active)
same,growth inhibition,[7]; [17],6%
same,growth inhibition,[7]; [18],-9%
same,growth inhibition,[7]; at 50.0 µM,95.5% (active)
same,growth inhibition,[8]; at 1.2 µM,3%
same,growth inhibition,[8]; at 3.7 µM,6%
same,growth inhibition,[8]; at 11.0 µM,15%
same,growth inhibition,[8]; at 33.0 µM,36%
same,growth inhibition,[8]; at 100.0 µM,76% (active)
same,growth inhibition,[9]; [17],39%
same,growth inhibition,[9]; [18],-10%
same,growth inhibition,[9]; at 50.0 µM,72.8% (active)
same,growth inhibition,[10]; at 1.2 µM,-3%
same,growth inhibition,[10]; at 3.7 µM,3%
same,growth inhibition,[10]; [17],7%
same,growth inhibition,[10]; at 11.0 µM,28%
same,growth inhibition,[10]; at 33.0 µM,80% (active)
same,growth inhibition,[10]; [18],91% (active)
same,growth inhibition,[10]; at 50.0 µM,82.5% (active)
same,growth inhibition,[10]; at 100.0 µM,90% (active)
same,growth inhibition,[11]; at 1.2 µM,1%
same,growth inhibition,[11]; at 3.7 µM,10%
same,growth inhibition,[11]; at 11.0 µM,36%
same,growth inhibition,[11]; at 33.0 µM,76% (active)
same,growth inhibition,[11]; at 100.0 µM,93% (active)
same,growth inhibition,[12]; at 1.2 µM,-1%
same,growth inhibition,[12]; at 3.7 µM,12%
same,growth inhibition,[12]; at 11.0 µM,35%
same,growth inhibition,[12]; at 33.0 µM,85% (active)
same,growth inhibition,[12]; at 100.0 µM,96% (active)
same,growth inhibition,[13]; at 1.2 µM,5%
same,growth inhibition,[13]; at 3.7 µM,15%
same,growth inhibition,[13]; at 11.0 µM,42%
same,growth inhibition,[13]; at 33.0 µM,84% (active)
same,growth inhibition,[13]; at 100.0 µM,95% (active)
same,growth inhibition,[14]; [17],-5%
same,growth inhibition,[14]; [18],7%
same,growth inhibition,[14]; at 50.0 µM,97.5% (active)
same,growth inhibition,[15]; at 1.2 µM,2%
same,growth inhibition,[15]; at 3.7 µM,11%
same,growth inhibition,[15]; at 11.0 µM,38%
same,growth inhibition,[15]; at 33.0 µM,84% (active)
same,growth inhibition,[15]; at 100.0 µM,95% (active)
N#CNC(N)=Nc1cc2ccccc2c2ccccc12,growth inhibition,[1]; at 1.2 µM,34%
same,growth inhibition,[1]; at 3.7 µM,60%
same,growth inhibition,[1]; at 11.0 µM,88% (active)
same,growth inhibition,[1]; at 33.0 µM,95% (active)
same,growth inhibition,[1]; at 100.0 µM,92% (active)
same,growth inhibition,[3]; at 1.2 µM,8%
same,growth inhibition,[3]; at 3.7 µM,16%
same,growth inhibition,[3]; at 11.0 µM,61%
same,growth inhibition,[3]; at 33.0 µM,82% (active)
same,growth inhibition,[3]; at 100.0 µM,79% (active)
same,growth inhibition,[16]; at 1.2 µM,27%
same,growth inhibition,[16]; at 3.7 µM,40%
same,growth inhibition,[16]; at 11.0 µM,71% (active)
same,growth inhibition,[16]; at 33.0 µM,88% (active)
same,growth inhibition,[16]; at 100.0 µM,92% (active)
same,growth inhibition,[4]; at 1.2 µM,45%
same,growth inhibition,[4]; at 3.7 µM,69%
same,growth inhibition,[4]; [17],60%
same,growth inhibition,[4]; at 11.0 µM,90% (active)
same,growth inhibition,[4]; at 33.0 µM,96% (active)
same,growth inhibition,[4]; [18],97% (active)
same,growth inhibition,[4]; at 50.0 µM,89.5% (active)
same,growth inhibition,[4]; at 100.0 µM,90% (active)
same,growth inhibition,[5]; at 1.2 µM,24%
same,growth inhibition,[5]; at 3.7 µM,32%
same,growth inhibition,[5]; [17],48%
same,growth inhibition,[5]; at 11.0 µM,58%
same,growth inhibition,[5]; at 33.0 µM,78% (active)
same,growth inhibition,[5]; [18],96% (active)
same,growth inhibition,[5]; at 50.0 µM,67.1%
